High-throughput results: PubChem BioAssay, National Center for Advancing Translational Sciences (NCATS)
Shown are actives, neighbours in structure and some others; about 2.7% of the full set was active somewhere.
HepG2 tox-1: kills HepG2 cells in TGF-b inhibitor counter-screen; HepG2 CAGA-GFP viability, ATP luminescence, 18 h; Potency, µM (titrated, usually from 46.1 µM), actives largely listed as cytotoxic; 0.76% of 410,000 active
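HepG2 CAGA-GFP cells (1000/well, DMEM with 1% FBS) received compound, then TGF-beta at 500 pg/mL final, and were incubated 18 hours at 37 degrees C. Viability was read by CellTiter-Glo luminescence. Media-only wells were set as complete cell-killing and DMSO as no toxicity.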
ALOX12 inh: ALOX12 (human) lipoxygenase inhibition. purified 12hLO, xylenol orange hydroperoxide absorbance. AID 1671190. Potency, µM (highest dose often 108 µM), actives largely listed as inhibitors. 1.1% of 580,000 active
Target sequence (P18054 whole entry, looked up): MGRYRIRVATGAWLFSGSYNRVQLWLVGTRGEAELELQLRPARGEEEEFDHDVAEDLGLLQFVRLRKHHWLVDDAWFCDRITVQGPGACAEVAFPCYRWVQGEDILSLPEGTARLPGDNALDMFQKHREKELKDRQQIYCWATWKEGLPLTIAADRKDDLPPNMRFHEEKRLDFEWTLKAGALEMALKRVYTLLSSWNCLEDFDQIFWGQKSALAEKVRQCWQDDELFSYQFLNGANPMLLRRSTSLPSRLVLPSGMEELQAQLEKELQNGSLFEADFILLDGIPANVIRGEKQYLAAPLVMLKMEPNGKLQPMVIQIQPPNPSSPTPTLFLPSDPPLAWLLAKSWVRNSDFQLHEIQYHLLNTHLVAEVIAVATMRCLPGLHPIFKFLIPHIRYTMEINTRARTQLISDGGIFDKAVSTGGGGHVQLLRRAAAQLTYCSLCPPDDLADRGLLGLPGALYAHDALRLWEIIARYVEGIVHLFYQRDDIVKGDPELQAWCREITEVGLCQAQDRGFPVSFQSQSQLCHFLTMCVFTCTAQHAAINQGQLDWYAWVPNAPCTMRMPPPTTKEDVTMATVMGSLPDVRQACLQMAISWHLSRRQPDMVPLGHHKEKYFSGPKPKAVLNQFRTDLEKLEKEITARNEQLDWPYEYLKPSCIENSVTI
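Hydroperoxide product was detected by ferrous iron/xylenol orange as the 573 to 405 nm absorbance ratio. Arachidonic acid at 40 uM (final) was turned over for 30 min at room temperature by 150 nM human 12hLO, pH 7.0 Hepes buffer, after 15 min compound preincubation.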
ATXN2 expr inh: ATXN2 expression inhibition. HEK-293 ATXN2-luciferase reporter, luminescence, 24 h. 0.72% of 360,000 active. Potency, µM (titrated, usually from 57 µM), actives largely listed as inhibitors; note: nearly all actives have a fitted effect of over 55% in size
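qHTS (up to 57 uM final) was run with 24 h compound exposure of reporter cells at 37 °C. Each well was multiplexed: SteadyGlo luminescence measured ATXN2-luciferase expression after a fluorogenic Gly-Phe-AFC viability readout (25 uM final).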
TGFb inhibitor: blocks TGF-b signaling. HepG2 CAGA-GFP TGF-b/SMAD3 reporter, GFP fluorescence, 18 h; TGF-beta stimulated, 500 pg/mL final. Potency, µM (titrated, usually from 46.1 µM), most hits filed as inhibitors. 1.2% of 410,000 active. AID 588855; note: nearly all actives have a fitted effect of over 65% in size
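Smad-responsive CAGA-GFP expression was quantified in HEPG2 cells exposed to compounds and 500 pg/mL final TGF-beta for 18 h at 37 degrees C; unstimulated wells defined full inhibition.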
S2 tox: cell viability loss in ATXN counter-screen | AID 651635 | Potency, µM (series often up to 56.7 µM), usual class: cytotoxic | S2 cells (HEK-293 line with an ATXN2-luciferase reporter) viability, CellTiter-Fluor protease fluorescence, 24 h | 0.49% of 400,000 active; note: nearly all actives have a fitted effect of over 40% in size
TGFb CAGA inh: confirmation of TGF-b signaling inhibitors in HepG2 reporter cells. HepG2 CAGA-GFP TGF-b reporter, GFP fluorescence, 18 h; cells stimulated with TGF-beta, 500 pg/mL. 63% of 1,600 active. Potency, µM (titrated, usually from 46.1 µM), hits mostly inhibitors. shares compounds with TGFb inhibitor. AID 720534; note: nearly all actives have a fitted effect of over 65% in size
HepG2 tox-2: HepG2 cytotoxicity, TGF-b inhibitor counterscreen; shares compounds with TGFb inhibitor; HepG2 CAGA-GFP viability, ATP luminescence, 18 h; cells stimulated with TGF-beta, 500 pg/mL; Potency, µM (series often up to 46.1 µM), hits mostly inhibitors; 27% of 1,600 active; note: nearly all actives have a fitted effect of over 70% in size
CCL64 TGFb inh: TGF-b inhibition, CCL64 orthogonal assay; shares compounds with TGFb inhibitor; CCL64 CAGA-GFP reporter, TGF-b stimulated, GFP fluorescence, 18 h; Potency, µM (doses to about 46.1 µM), actives largely listed as inhibitors; 41% of 1,600 active; AID 720536; note: nearly all actives have a fitted effect of over 65% in size
TGFb COP inh: TGF-b inhibition validated with COP promoter; AID 720537; 3% of 1,600 active; Potency, µM (top dose mostly 46.1 µM), usual class: inhibitors; shares compounds with TGFb inhibitor; HepG2 COP-GFP TGF-b reporter, GFP fluorescence, 18 h; cells stimulated by added recombinant TGF-beta; note: nearly all actives have a fitted effect of over 70% in size
A number is an active result; 0 = inactive; ? = inconclusive; - = no result given. Calls come from the whole dose curve; as a rule, active = well fitted curve in the direction sought with a large enough effect; inconclusive = small, poorly fitted or top-dose-only effect, or another doubt; inactive = no such curve, though single readings can be large; an effect the other way counts as inactive or inconclusive.

SMILES	HepG2 tox-1	ALOX12 inh	ATXN2 expr inh	TGFb inhibitor	S2 tox	TGFb CAGA inh	HepG2 tox-2	CCL64 TGFb inh	TGFb COP inh
O=C1OCCN1C(=O)[C@H]1[C@H](c2ccccc2)C(c2cccc(Cl)c2)=NN1c1ccc(Br)cc1	0	0	0	?	-	?	0	0	0
Cc1cc(SCC(=O)N/N=C/c2ccccc2C(=O)O)c(C)cc1Br	0	0	0	0	0	-	-	-	-
CCc1nc(-c2c3n(c(=O)n(Cc4cccc(Br)c4)c2=O)CCCC3)no1	-	0	-	-	-	-	-	-	-
Cn1nnnc1SCCCNCc1cccc(OCc2ccccc2F)c1	0	0	0	0	0	-	-	-	-
COCCN(C(=O)COC(=O)c1ccccc1Nc1ccccc1)c1c(N)n(Cc2ccccc2)c(=O)[nH]c1=O	0	?	?	11µM	?	15µM	0	1.6µM	0
CNC(=O)c1ccc2c(C(=Nc3cccc(CN(C)C)c3)c3ccccc3)c(O)[nH]c2c1	-	0	?	-	-	-	-	-	-
Oc1ccc(C2C(c3ccccc3)=NN=C(c3ccccc3F)N2O)c(O)c1 (centres undefined)	0	0	0	0	0	-	-	-	-
COC(=O)c1ccc(C(=O)OC)c(NC(=O)CSc2cccc[n+]2[O-])c1	6.3µM	0	1µM	3.5µM	1.3µM	0	0	0	0
CN(Cc1ccccc1)C1CCOC2(CCN(C(=O)c3ccsc3)CC2)C1 (centres undefined)	-	0	-	-	-	-	-	-	-
CCCCn1cnc2c1c(=O)n(CC(O)COc1ccccc1)c(=O)n2CCC (centres undefined)	-	0	-	-	-	-	-	-	-
O=C(N/N=C/c1ccc(OC2CSC2)cc1)c1ccccc1	0	0	0	0	?	-	-	-	-
O=C(CSc1cccc[n+]1[O-])Nc1ccccc1Oc1ccccc1	0	0	0	?	0	0	0	0	0
Fc1ccc(CN2CCN(C(=S)NCCc3ccccc3)CC2)c(Cl)c1	0	0	0	7.9µM	0	?	0	?	0
COc1ccc(-c2nc(NC(=O)C3CC(=O)N(c4ccc5c(c4)OCCO5)C3)sc2C)cc1 (centres undefined)	0	0	13µM	11µM	?	6.5µM	?	?	0
C=CCNC(=S)N/N=C(\C)c1ccccn1	0	?	0	2.8µM	-	10µM	?	1.3µM	0
O=C(Nc1ccc(Br)cc1)c1cccc(S(=O)(=O)Nc2cnc3ccccc3c2)c1	0	?	0	12.6µM	0	8.2µM	?	23.1µM	0
CC(C)C[C@H]1CNC(=S)N1C[C@H]1CCCN1C[C@H](Cc1ccccc1)N1C[C@H](Cc2ccc(O)cc2)N(CC2CCCCCC2)C1=S	0	40µM	?	10µM	16µM	18µM	?	?	0
COc1cc(OC)c2c(-c3cccc(-c4ccc(NC(C)=O)cc4)c3)cc(=O)oc2c1	0	0	0	4.5µM	?	1.6µM	0	2.1µM	0
NC(Cc1ccc(F)cc1)c1csc(Nc2ccc(C(F)(F)F)cn2)n1 (centres undefined)	0	?	?	10µM	-	?	?	?	0
OCCCn1c(-c2ccc(F)cc2)csc1=Nc1ccc(F)cc1	0	?	0	?	?	-	-	-	-
O=C(c1n[nH]c(=O)c2ccccc12)N1CCc2sccc2C1	-	0	-	-	-	-	-	-	-
